The values below come from PubChem BioAssay (EPA / NIEHS).

Results filed as inconclusive are left out. Active and inactive are the calls of the source. How the source made its calls: active means hit-call score of the fitted dose curve at least 0.9, where 1 is the maximum; inconclusive means response in the unintended direction; inactive means score below 0.9.

System in one experiment: not listed separately
The experiment is described as follows: ACEA_ER_AUC_viability: ACEA Biosciences xCELLigence Real-Time Cell Analysis on Estrogen Receptor Agonism for Viability (AID 2283782).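 Further: hit means loss of impedance signal meaning reduced cell growth or viability.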 The gist of the method: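 Continuous-exposure impedance cell analysis uses T-47D cells in charcoal-stripped serum, eight 1:4 dilutions topping at 100 uM final, biological duplicate. Area under the growth curve at 80 h is fitted against DMSO baseline.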
Regarding `COC(=O)c1ccccc1C(=O)OC`, the compound was classed as inactive.

Consider `Fc1ccc(Oc2ccnc3cc(Cl)cc(Cl)c23)cc1`, for which the AC50 is 80.2 µM (active).

Take `CCNc1nc(Cl)nc(NC(C)C)n1`: the outcome was inactive.

As to `CCCCNC(=O)OCC#CI`, the AC50 is 5.58 µM (active).

For the compound `CCCCC(CC)COC(=O)c1ccccc1C(=O)OCC(CC)CCCC` (centres undefined), the result was inactive.

Consider `C=CC1(C)OC(=O)N(c2cc(Cl)cc(Cl)c2)C1=O` (centres undefined), for which the compound was called inactive.

For the compound `CCON=C(CC)C1=C(O)CC(c2c(C)cc(C)cc2C)CC1=O` (centres undefined), the call was inactive.

For `OC(c1ccc(Cl)cc1)(c1cncnc1)c1ccccc1Cl` (centres undefined), the result was inactive.

With `COc1ccc(C(c2ccc(OC)cc2)C(Cl)(Cl)Cl)cc1`, the half-maximal activity concentration (AC50) was 88.6 µM (active).

In the case of `CCc1nn(C)c(C(=O)NCc2ccc(C(C)(C)C)cc2)c1Cl`, the compound was classed as inactive.

Take `CS/C(C)=N/OC(=O)N(C)SN(C)C(=O)O/N=C(\C)SC`: the half-maximal activity concentration (AC50) was 24.8 µM (active).

In the case of `CCOC(=O)C(Cl)Cc1cc(-n2nc(C)n(C(F)F)c2=O)c(F)cc1Cl` (centres undefined), the outcome was inactive.

For the next experiment, the target named is AR (gene 367) (UniProt P10275). The experiment is described as follows: ACEA_AR_agonist_80hr: ACEA Biosciences xCELLigence Real-Time Cell Analysis on Androgen Receptor Agonism for Proliferation (AID 2283783).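 Further: hits increase impedance growth signal above DMSO baseline.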 A digest of the protocol: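 Real-time cell-growth kinetics were recorded by electrode impedance in 22Rv1 cells exposed to test chemicals up to 100 uM final; the 80 h timepoint served as the readout, fitted upward relative to DMSO controls, in biological duplicate.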
Chain of AR (gene 367) (P10275 whole entry, looked up): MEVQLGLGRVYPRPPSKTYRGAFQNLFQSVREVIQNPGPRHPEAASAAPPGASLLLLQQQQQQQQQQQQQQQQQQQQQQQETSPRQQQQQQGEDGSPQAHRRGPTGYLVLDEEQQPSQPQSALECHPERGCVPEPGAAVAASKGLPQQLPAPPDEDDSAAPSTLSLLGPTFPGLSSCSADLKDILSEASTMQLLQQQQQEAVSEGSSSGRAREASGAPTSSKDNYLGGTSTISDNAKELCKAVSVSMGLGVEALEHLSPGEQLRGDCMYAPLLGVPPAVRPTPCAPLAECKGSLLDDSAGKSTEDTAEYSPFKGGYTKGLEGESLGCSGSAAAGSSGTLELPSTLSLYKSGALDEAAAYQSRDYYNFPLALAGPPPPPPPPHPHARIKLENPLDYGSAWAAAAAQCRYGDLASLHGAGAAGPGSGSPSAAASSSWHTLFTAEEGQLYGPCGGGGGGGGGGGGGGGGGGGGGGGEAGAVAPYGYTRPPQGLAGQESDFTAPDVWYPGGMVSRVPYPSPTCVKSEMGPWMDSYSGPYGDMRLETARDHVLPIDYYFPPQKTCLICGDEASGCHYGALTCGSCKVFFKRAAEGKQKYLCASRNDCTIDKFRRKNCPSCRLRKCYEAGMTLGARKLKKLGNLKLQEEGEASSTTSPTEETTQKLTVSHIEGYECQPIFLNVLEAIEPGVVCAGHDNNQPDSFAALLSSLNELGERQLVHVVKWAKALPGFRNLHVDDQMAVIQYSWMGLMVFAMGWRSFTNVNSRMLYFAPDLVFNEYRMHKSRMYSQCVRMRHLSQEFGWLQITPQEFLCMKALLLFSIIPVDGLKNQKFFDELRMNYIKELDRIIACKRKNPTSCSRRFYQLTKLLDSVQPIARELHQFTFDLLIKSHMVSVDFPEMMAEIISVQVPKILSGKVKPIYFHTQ
Consider `Cc1ccc(-c2c(Cl)nc(C#N)n2S(=O)(=O)N(C)C)cc1`, for which the call was inactive.

Turning to `Cc1cc(Cl)ccc1OCC(=O)O`, the compound was called inactive.

Take `N#Cc1cc(Br)c(O)c(Br)c1`: the call was inactive.

With `CS/C(C)=N/OC(=O)N(C)SN(C)C(=O)O/N=C(\C)SC`, the result was inactive.

System in the next experiment: not listed separately
The experiment is described as follows: STM_H9_NormalizedViability: Cytotoxicity Assessment at 120 hours in the Stemina devTOX quickPredict H9 human embryonic stem cell (hESC)-based Assay (AID 2283784). A digest of the protocol:
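CellTiter-Fluor RFU, background-subtracted, expressed relative to 0.1% DMSO neutral control by plate. Pluripotent H9 cells; treatment with daily re-dosing. Plates carried 1uM methotrexate (positive) and 5 nM methotrexate (negative) references.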
With `COC(=O)c1ccccc1C(=O)OC`, the outcome was inactive.

Turning to `COc1nc(NC(C)C)nc(NC(C)C)n1`, the result was inactive.

Take `CCNc1nc(Cl)nc(NC(C)C)n1`: the outcome was inactive.

`CCCCC(CC)COC(=O)c1ccccc1C(=O)OCC(CC)CCCC` (centres undefined): the outcome was inactive.

Take `C=CC1(C)OC(=O)N(c2cc(Cl)cc(Cl)c2)C1=O` (centres undefined): the result was inactive.

Consider `CCNc1nc(Cl)nc(NCC)n1`, for which the outcome was inactive.

For `OC(c1ccc(Cl)cc1)(c1cncnc1)c1ccccc1Cl` (centres undefined), the result was inactive.

`CCc1nn(C)c(C(=O)NCc2ccc(C(C)(C)C)cc2)c1Cl`: the AC50 was 2.12 µM (active).

In the next experiment the target is AR (gene 367) (UniProt P10275). The experiment is described as follows: ACEA_AR_antagonist_80hr: ACEA Biosciences xCELLigence Real-Time Cell Analysis on Androgen Receptor Antagonism for Proliferation (AID 2283787).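 Further: 22Rv1 human prostate cancer cells with growth followed by electrical impedance; hits lower the impedance growth signal relative to DMSO.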 The gist of the method:
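Using 22Rv1 cells held in assay medium, we dosed compounds (100 uM maximum final, 1:4 serial, eight points, 0.5% DMSO at top) and recorded cell-electrode impedance; the 80 hr timepoint was analyzed against DMSO.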
Take `Cc1ccc(-c2c(Cl)nc(C#N)n2S(=O)(=O)N(C)C)cc1`: the concentration at half-maximal activity (AC50) is 14.1 µM (active).

With `Cc1cc(Cl)ccc1OCC(=O)O`, the compound was called inactive.

As for `N#Cc1cc(Br)c(O)c(Br)c1`, the half-maximal activity concentration (AC50) is 53.5 µM (active).

`CCON=C(CC)C1=C(O)CC(c2c(C)cc(C)cc2C)CC1=O` (centres undefined): the compound was classed as inactive.

In the case of `CS/C(C)=N/OC(=O)N(C)SN(C)C(=O)O/N=C(\C)SC`, the concentration at half-maximal activity (AC50) is 76.7 µM (active).

By AC50 is commonly meant the concentration at which the activity in the assay is half-maximal.
